Measurements published in PubChem BioAssay AID651791 (National Center for Advancing Translational Sciences (NCATS), 2012).
Results filed as inconclusive are left out. The source made the active and inactive calls. Calls follow the shape of the dose curve; as a rule, active = well fitted inhibition curve with a large enough effect; inconclusive = small, poorly fitted or top-dose-only effect; inactive = no such curve, though single readings can be large or run the other way.

Assay: InCell qHTS Assay for Inhibitors of the mTORC1 Signaling Pathway in MEF (Tsc2-/-, p53-/-) Cells: Hit Validation;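 also: phospho-S6 Ser235/236 signal normalized to propidium iodide cell count per well; nearly all actives have a fitted effect of over 75% in size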
Details: phospho-rpS6 immunofluorescence, 24 h; activity change, negative = inhibition: at 38.3 µM (top of the series)
Potency is read from the fitted curve at half-maximal effect.

Question: Which activity change, negative = inhibition does the source give for `Cc1oc(-c2ccccc2F)nc1Cn1c(SCc2cccc(Cl)c2)nc2ccncc21` here?
Answer: The activity change, negative = inhibition was -100%.

Question: For `CCCCS(=O)(=O)c1oc(-c2ccc(F)cc2)nc1S(=O)(=O)c1ccccc1`, which Potency is on record?
Answer: The Potency was 2.07 µM (active).

Question: For `Cc1cccc(CN2CCc3nc(N4CCN(c5ccccn5)CC4)ncc3C2)c1`, which activity change, negative = inhibition is on record?
Answer: The activity change, negative = inhibition was -100%.

Question: With `Fc1ccc(Nc2nc3nonc3nc2Nc2cccc(C(F)(F)F)c2)cc1` as the compound, how does the activity change, negative = inhibition read?
Answer: The activity change, negative = inhibition was -100%.

Question: With `CCC(C(=O)N1CCN(c2cccc(C)c2C)CC1)n1nc(C)c2sc3ccccc3c2c1=O` (configuration not stated) as the compound, how does the activity change, negative = inhibition read?
Answer: Its activity change, negative = inhibition is -100%.

Question: For `CCOc1ccc(CCNCc2c(C(=O)O)n(Cc3ccc(C)cc3)c3cc(OC)ccc23)cc1`, which activity change, negative = inhibition is on record?
Answer: Its activity change, negative = inhibition is -100%.

Question: With `O=S(=O)(NCc1nc2cccnc2n1Cc1ccccc1Cl)c1ccc(F)c(Cl)c1` as the compound, how does the activity change, negative = inhibition read?
Answer: The activity change, negative = inhibition was -100%.

Question: Which activity change, negative = inhibition does the source give for `Cc1ccc(NC(=O)Cn2cc(C(=O)C3CCCCC3)c3ccccc32)cc1` here?
Answer: The activity change, negative = inhibition was -100%.

Question: With `CCc1ccc(CNc2ncc(-c3cccc(OC)c3)n2C)cc1` as the compound, how does the activity change, negative = inhibition read?
Answer: Its activity change, negative = inhibition is -100%.

Question: With `CCCCN1C(=O)C(O)(CC(=O)c2ccc(CC)cc2)c2cc(Br)ccc21` (configuration not stated) as the compound, how does the activity change, negative = inhibition read?
Answer: The activity change, negative = inhibition was -23.7%.

Question: Which Potency does the source give for `CCCCn1c(=N)n(CCOc2ccccc2OC)c2ccccc21` here?
Answer: The Potency was 7.36 µM (active).

Question: Which Potency does the source give for `CCN(CC)CCOC(=O)c1ccc(NC(=O)c2nn(-c3ccc(C)cc3)c(=O)c3c2c2ccccc2n3C)cc1` here?
Answer: The Potency was 3.29 µM (active).

Question: With `CCOC(=O)N1CCN(Cc2nc3cc(NC(=O)c4cccc(C)c4)ccc3n2C(C)C)CC1` as the compound, how does the activity change, negative = inhibition read?
Answer: Its activity change, negative = inhibition is -100%.

Question: For `Cc1cccc(-n2ncc3c(Nc4c(C)cc(C)cc4C)ncnc32)c1`, which activity change, negative = inhibition is on record?
Answer: The activity change, negative = inhibition was -100%.

Question: Which activity change, negative = inhibition does the source give for `CC(C)N(C(=O)CSc1nc2ccc(Cl)cc2[nH]1)c1ccccc1` here?
Answer: The activity change, negative = inhibition was -100%.

Question: Which activity change, negative = inhibition does the source give for `CCSc1oc(-c2ccc(F)cc2)nc1S(=O)(=O)c1ccc(C)cc1` here?
Answer: Its activity change, negative = inhibition is -100%.

Question: Which activity change, negative = inhibition does the source give for `COc1ccc(C(F)(F)F)cc1NC(=O)c1sc2nc(-c3cccs3)ccc2c1N` here?
Answer: Its activity change, negative = inhibition is -11%.

Question: For `CC1CCN(S(=O)(=O)c2ccc3nc(Nc4cccc(C(F)(F)F)c4)ccc3c2)CC1`, which activity change, negative = inhibition is on record?
Answer: Its activity change, negative = inhibition is -100%.

Question: With `COc1ccc(CCNC(=O)CCCn2nc(C)c3sc4ccccc4c3c2=O)cc1OC` as the compound, how does the activity change, negative = inhibition read?
Answer: The activity change, negative = inhibition was -100%.

Question: For `Oc1ccc(NCc2ccccc2OCc2ccc(Cl)cc2)cc1`, which activity change, negative = inhibition is on record?
Answer: Its activity change, negative = inhibition is -100%.

Question: Which Potency does the source give for `CCS(=O)(=O)c1ncc(Cl)c(C(=O)N2CCN(c3cccc(Cl)c3)CC2)n1` here?
Answer: The Potency was 2.61 µM (active).

Question: Which activity change, negative = inhibition does the source give for `CCOc1ccc(S(=O)(=O)NCCc2sc(-c3ccc(C)cc3)nc2C)cc1` here?
Answer: The activity change, negative = inhibition was -100%.

Question: For `CCCN1C(=O)C(O)(CC(=O)c2ccc(CC)cc2)c2ccccc21` (configuration not stated), which activity change, negative = inhibition is on record?
Answer: The activity change, negative = inhibition was -100%.

Question: With `CCOC(=O)c1c(C)[nH]c(CCC(=O)Nc2cc(C)ccc2OC)c1C` as the compound, how does the activity change, negative = inhibition read?
Answer: The activity change, negative = inhibition was -100%.

Question: Which activity change, negative = inhibition does the source give for `COc1ccc(C(=O)Nc2ccc(OCc3cc(=O)n4ccccc4n3)cc2)cc1` here?
Answer: The activity change, negative = inhibition was -100%.

Question: Which activity change, negative = inhibition does the source give for `Cc1c(C(=O)OC2CCCCC2)[nH]c2c1C(=O)CC(c1ccccc1)C2` (configuration not stated) here?
Answer: The activity change, negative = inhibition was -24.8%.

Question: Which activity change, negative = inhibition does the source give for `COc1ccccc1NC(=O)c1sc(-c2ccc(Cl)cc2)cc1N` here?
Answer: Its activity change, negative = inhibition is -100%.

Question: Which activity change, negative = inhibition does the source give for `O=C1c2[nH]nc(-c3ccccc3O)c2C(c2ccc(Cl)cc2)N1CCc1ccccc1` (configuration not stated) here?
Answer: The activity change, negative = inhibition was -21.4%.

Question: With `Cc1nn(CC(=O)NCc2ccccc2Cl)c(=O)c2cccn12` as the compound, how does the activity change, negative = inhibition read?
Answer: Its activity change, negative = inhibition is -100%.

Question: Which activity change, negative = inhibition does the source give for `Oc1ccccc1Nc1nc(-c2ccccc2)c2cc(Cl)ccc2n1` here?
Answer: The activity change, negative = inhibition was -100%.

Question: Which activity change, negative = inhibition does the source give for `Cc1cccc(OCc2ccc(-c3nc(C#N)c(NCCN(C)C)o3)o2)c1` here?
Answer: Its activity change, negative = inhibition is -100%.

Question: Which activity change, negative = inhibition does the source give for `CCN(CC)CC(C)CNC(=O)c1cc(-c2ccc(Br)s2)nc2ccccc12` (configuration not stated) here?
Answer: Its activity change, negative = inhibition is -14.3%.

Question: With `COc1ccc(OCC(=O)Nc2ccc3nn(-c4ccc(OC)cc4)nc3c2)cc1` as the compound, how does the activity change, negative = inhibition read?
Answer: The activity change, negative = inhibition was -100%.

Question: Which Potency does the source give for `CCOC(=O)Cn1c(=O)c2c(nc(N3CCOCC3)n2Cc2ccccc2)n(C)c1=O` here?
Answer: The Potency was 11.7 µM (active).

Question: For `COc1ccc2c(CNCCc3cccs3)c(C(=O)O)n(Cc3ccc(F)cc3Cl)c2c1`, which activity change, negative = inhibition is on record?
Answer: Its activity change, negative = inhibition is -100%.

Question: With `CCCCNC(=O)c1ccc2c(c1)N=C(CC)c1ccccc1S2` as the compound, how does the activity change, negative = inhibition read?
Answer: The activity change, negative = inhibition was -16%.

Question: For `COc1ccccc1-c1noc(CSc2nc3ccc(C)cc3[nH]2)n1`, which activity change, negative = inhibition is on record?
Answer: Its activity change, negative = inhibition is -100%.
